Our source for the seed-corrected z-score values is PubChem BioAssay AID1159506 (National Center for Advancing Translational Sciences (NCATS), 2015).

Whole data set: some 59,000 sequences, median the read-out near -0.00055, cut for the lowest 2% near -2. This excerpt belongs to a sample that is enriched for the lowest values.

The test can be described thus: Identification of proteins required for the processing of the EWS-FLI1 nascent transcript.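 Also: robust z of luciferase light less the median z of siRNAs with the same seed.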 The conditions noted are these: TC32 Ewing sarcoma NR0B1-luc vs CMV-luc (EWS-FLI1 target promoter against control promoter), 48 h; screened at 20 nM (by protocol). The essentials: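 Genome-wide siRNA screen (Ambion v4.1, three siRNAs per gene, 20 nM final, RNAiMax) in Ewing sarcoma TC32 cells carrying NR0B1-promoter or CMV-promoter luciferase; OneGlo luciferase read 48 h post-transfection. Data normalized, z-score-MAD transformed and seed-adjusted.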
As for UCUUUUUGUAGGUCUCUGC against RCN3, the seed-corrected z-score is -3.02.
As for UGCAUGCUCAUUAAGUUCC against TUBE1, the seed-corrected z-score is -0.26.
The figure for UAUAGGCAAAGCUAUCUCC against RBM15B is -0.465.
For AACUGAAAUAGAAGUAUCC against TMED6, the seed-corrected z-score is -0.476.
The figure for UGUAGUCACACCAGAGAGG against FAM180B is -2.49.
Sequence AAAGAUACAUCUGCCUUCC against CMPK1 gave a seed-corrected z-score of -0.0168.
Regarding UCAGUUUGAUUAUUUCUCU against RASSF4, the seed-corrected z-score worked out at 0.41.
As to UUGGUAGAUAUGAUCUUCG against TCEA3, the seed-corrected z-score worked out at 0.375.
Take AGAGGUCUGAGCACAGUUC against HSPA6: the seed-corrected z-score was determined as -1.34.
In the case of AAACCAAUAGGAAUUGACU against HINT3, the seed-corrected z-score was 0.612.
On to AAGUGGUCAAAAUCCGCUC against LOC728613, for which the seed-corrected z-score was -1.66.
For UGUCUUCUAAAGUAAGUGG against ZNF77, the seed-corrected z-score is -2.26.
Regarding UACCAUAUUAUACACUUGC against STARD6, the seed-corrected z-score was -0.0986.
UUGUUCCUCAGGUCAAGUG against GAB2 displayed a seed-corrected z-score of 1.13.
In turn, UCUUCUAUCUUGCACAUUG against NLRP9 gave a seed-corrected z-score of 0.587.
Turning to UCUCCAACCAAUUGCCUCC against LOC200726, the seed-corrected z-score was -0.147.
For the sequence UGGUUAUUAAUGGUGCACC against ELF2, the seed-corrected z-score was -2.8.
Sequence AUAGGCAAGAGUGACAAGC against CNGB3 had a seed-corrected z-score of 0.169.
UUAAUUGCAUUUGCAGACC against CCDC171 returned a seed-corrected z-score of 0.492.
On to UAUUGAAGGACUCCUGAUC against RAB1A, for which the seed-corrected z-score is 0.0899.
The sequence AUCGCUAAGACGGUGAUCC against EIF4ENIF1 displayed a seed-corrected z-score of -0.0436.
The figure for AAUCUGUCUGUAGGUAUCC against TBC1D22B is -0.38.
With UAUAAGUCUGGGAUAUCUG against CATSPERD, the seed-corrected z-score stood at -0.549.
Take UAUAACUUGAGAGUAGCUC against POPDC2: the seed-corrected z-score was 0.283.
On to AGUAUAACCAGUGGGAGGC against EWSR1, for which the seed-corrected z-score is -5.73.
Consider UCGUGGUUCUCAAUUUUGC against PKLR, for which the seed-corrected z-score was -0.494.
The figure for UAGUCGUCAAGCACUUGGU against SFTPB is -0.3.
UUAGGGUCCCUCAUCUUCA against LOXL4: the seed-corrected z-score is 0.627.
In turn, UUGUGGUUCUCGGAUACGC against CDH15 had a seed-corrected z-score of -0.955.
Regarding UUUUAUAGAGGGAUAUUCG against NPC2, the seed-corrected z-score came out at 1.05.
Turning to AGACCUUAUACAGAGCUGC against CAPG, the seed-corrected z-score worked out at 0.432.
In the case of UUAUUGUUCUUUCGGAUCC against SELP it was 0.564.
In turn, UCUCGAAACACCCUACUCC against MKNK1 yielded a seed-corrected z-score of 0.234.
As for UGUUGUAGAUCCAUAGUUC against KLHDC2, the seed-corrected z-score is -4.33.
ACAGUUAGUAUUGUACUUG against ZNF280C: the seed-corrected z-score amounted to 0.315.
As to AGCUAUAUUAUUCACAGCC against BTF3L4, the seed-corrected z-score was -0.0759.
The figure for UUCUUCUACAGGCUUGAGG against SMNDC1 is -0.35; for UUUUGGUCGUCGUUCUUCU against COMP it is -2.12.
As for UUGGAAGUCACAGUCAUCC against CST7, the seed-corrected z-score was -0.103.
Turning to AUGAGUACAGACAAGGUCC against DRD1, the seed-corrected z-score is -0.626.
UCCAAGAUGAUUCCUCUCC against ZNF557: the seed-corrected z-score worked out at -0.0489.
In the case of AAUCUUAAAUUUUCCGAGC against RGS7, the seed-corrected z-score was -0.282.
In the case of UGCGGUUGACCGUAUAGAC against KBTBD13 it was -2.49; in that of AUGGGAAUUAUGUCGGUUG against SCEL, 0.236; in that of UUUGUUGGGUCUAAGAUUG against RAB23, -0.849.
UUGUUGAAAUGGAACUCCU against HOXB1 came in with a seed-corrected z-score of 0.384.
For the sequence UCUCGAUGAAGUCAAACAG against COPG1, the seed-corrected z-score was -2.97.
On to UUUUGGGCCUCUGAACUCC against LCE1B, for which the seed-corrected z-score came out at 0.31.
For UAUGUAACUGACAAUGACG against ADGRA3, the seed-corrected z-score was -0.447.
With AUCGUCUUGACUGUGGUCC against CEACAM1, the seed-corrected z-score was -0.766.
Consider UUUGAUUUCAGCAUCUUCC against TSKS, for which the seed-corrected z-score is -3.12.
Turning to UCAAGUCCGACUUGGAGCG against FAM110A, the seed-corrected z-score is -0.0203.
For the sequence UAUAGGUGUAGAUUACAGG against OR13G1, the seed-corrected z-score was -0.49.
Consider UGUUAUAGAAUGACGCACC against DNAH11, for which the seed-corrected z-score was -0.639.
In the case of AAAAAUAUCUGUGAUUCUG against WNK1, the seed-corrected z-score is 0.399.
In turn, AAUGCUUUUAAUGCUCUUC against CARHSP1 returned a seed-corrected z-score of -0.968.
For UUGGUUGCAUCCCUGUCCG against PPP1R27, the seed-corrected z-score is -3.59.
Turning to UGCUCUAUCUCUGUCAGGG against RORC, the seed-corrected z-score was 0.626.
With UCCACGAAUAGCAAUAUGC against KIDINS220, the seed-corrected z-score is -1.19.
In the case of AAGAAUUCCAUACAUCUUC against ACKR1 it was -0.0448.
On to UCUGGGCGUAGACAACUGC against CNTFR, for which the seed-corrected z-score is -2.12.
In the case of AUAGGGAACAGGAUAGCCC against C1orf74, the seed-corrected z-score came to 1.41.
In the case of UAGAUCUUUCCUCUGGUGG against FAM132B, the seed-corrected z-score was -0.705.
On to UGAACCGAGACUGUGGCAC against SERF1B, for which the seed-corrected z-score was -0.313.
With UCCUUCUUGAGCAGGUUCU against SOX14, the seed-corrected z-score was -0.364.
In the case of AUUGUUGUCCAUAAUAGGC against IKZF2, the seed-corrected z-score was -0.0322.
Turning to UGACUAUUAAGAUAUGAAG against ZNF121, the seed-corrected z-score is -2.14.
